This is an account of results in PubChem BioAssay AID1159524 (National Center for Advancing Translational Sciences (NCATS), 2015).

The whole screen tested about 410,000 compounds, of which about 5,100 (1.2%) were called active. About 8% were inconclusive and are not listed. What follows is part of a selection rich in actives, with near analogues and random picks from the rest. Unmarked numbers belong to inactive results. The call rests on the fitted dose curve; tested in HEK293T cells.
On the % scale 0 is the no-effect control and ±100 the full control effect; potency means the concentration at half of the fitted maximal effect.

The nature of this experiment: High Throughput Screening for Foot and Mouth Disease Virus Antivirals. Further: read-out not given here; nearly all actives have a fitted effect of over 45% in size. The settings on record: FMDV antiviral cell-based qHTS; series mostly up to 57.9 µM; activity change, negative = inhibition: at the top concentration.
For the compound `COc1cccc(N2CCN(C(=O)CCCCCn3c(=O)[nH]c4ccccc4c3=O)CC2)c1`, the “activity change, negative = inhibition” value is -21.8%. With `CCCCn1c(=O)c2oc3ccccc3c2n(CC(=O)Nc2ccccc2OC)c1=O`, the “activity change, negative = inhibition” value is 12.7%. Take `CCN(Cc1ccncc1)C(=O)[C@@H](CO)c1ccccc1`: the “activity change, negative = inhibition” value was -3.49%. Consider `O=C(NCc1ccc(F)cc1)C1CCN(C(=O)Nc2ccc(F)cc2)CC1`, for which the “activity change, negative = inhibition” value is -17%. Turning to `Cc1cccc2c3c(ccc12)C1=C(C(=O)C3=O)C(C)CO1` (configuration not stated), the “activity change, negative = inhibition” value was -20.6%. For the compound `COc1ccc(CNc2ncncc2-c2ccccc2C)c(OC)c1`, the “activity change, negative = inhibition” value was -20.2%.

Regarding `CC(C)CCOc1ccc(C(=O)C[N+]2(C)CCOCC2)cc1`, the “activity change, negative = inhibition” value was -1.69%. For the compound `COc1ccccc1CN(C)c1nnnn1-c1ccccc1`, the “activity change, negative = inhibition” value is -2.75%. Same read-out and setting: to `CC(C)C(=O)NC(C)c1nnc2n1CCN(Cc1cccc3ncccc13)CC2` (configuration not stated) belongs -10.8%; to `CCOc1ccccc1-n1c(SCC(=O)NCc2ccco2)nnc1-c1ccncc1`, 33%; to `CCOc1cccc2sc(N3CCN(C(=O)C4CC4)CC3)nc12`, -5.01%. `Cn1cnc([N+](=O)[O-])c1Sc1ccccc1`: the Potency is 28.2 µM (active). With `COCCCNC(=O)c1ccc(NC(=O)c2nsc3ccccc23)cc1`, the “activity change, negative = inhibition” value was 22.2%.

`COCCn1c(=O)c(-c2cccc(F)c2)nc2cncnc21`: the “activity change, negative = inhibition” value is -3.82%. On the same count and under the same terms, for `CCn1c(=O)c2ccccc2n(CC(=O)N2CCCc3ccccc32)c1=O` the value was -17.3%; for `Cc1cc(C)cc(CN2CCc3nnc(C(NS(C)(=O)=O)C(C)C)n3CC2)c1` (configuration not stated), 2.42%.

Turning to `O=C1/C(=C\c2cccnc2)CN(Cc2ccccc2)C/C1=C\c1cccnc1`, the Potency is 6.31 µM (active). For `CC(C)NC(=O)N1CC[C@@]2(CCCN(C(=O)c3cccc(F)c3)C2)C1`, the “activity change, negative = inhibition” value was 3.04%.

Take `CCOC(=O)c1cc2c(=O)n3ccccc3nc2n(CCCOC)c1=NC(=O)C(C)(C)Oc1ccc(Cl)cc1`: the “activity change, negative = inhibition” value was 0%. On the same count and under the same terms, to `Cc1cccc(NC(=O)N2CCC(CN3CCc4ccccc4C3)CC2)c1C` belongs -1.24%. The same measure, in the same setting: to `CCNC(=O)Cn1nc(C)n2c(cc3c(OC)cccc32)c1=O` belongs 10.3%; to `CC(C)C(NS(=O)(=O)c1ccc(-c2ccc(Br)cc2)cc1)C(=O)O` (configuration not stated), 19.1%.

With `Cc1cccc(NC(=O)c2nc(S(=O)(=O)Cc3ccccc3)ncc2Cl)c1`, the Potency is 10 µM (active). Consider `CCOc1ccc(N(CC)C(=O)c2noc3c2COc2ccc(C)cc2-3)cc1`, for which the “activity change, negative = inhibition” value was -9.48%. Regarding `COc1ccc(C(=O)N2CCC[C@@]3(CCN(C(=O)NC(C)C)C3)C2)cc1`, the “activity change, negative = inhibition” value was 1.76%. On to `COc1ccc(C(=O)N2CCC3(CCCN(C(c4ccccc4)c4ccccc4)C3)CC2)cc1`, for which the “activity change, negative = inhibition” value was 2.28%. Take `COc1ccc(CCNC(=O)COC(=O)C2CCCCC2)cc1`: the “activity change, negative = inhibition” value is -8.93%. Regarding `O=C(c1cccc(C(=O)N2CCN(c3ccc(F)cc3)CC2)c1)N1CCN(c2ccc(F)cc2)CC1`, the Potency is 39.8 µM (active).

Regarding `CCOc1ccc(/C=C(\C#N)c2nc3ccccc3c(=O)[nH]2)cc1OC`, the “activity change, negative = inhibition” value is 10.8%. Turning to `Cc1ccc(-c2ccnc(-n3ncc(C(=O)N(C)Cc4cccc5ncccc45)c3C3CC3)n2)o1`, the “activity change, negative = inhibition” value was -0.786%. Same read-out and setting: for `O=C(c1ccncc1)N1CCC2(CCCN(C(c3ccccc3)c3ccccc3)C2)CC1` the value was -21%. As for `Cc1ccc(NC(=O)N2CCC(C(=O)NCc3ccc(F)cc3)CC2)cc1`, the Potency was 7.08 µM (active).

`Cc1ccc(C)c(N2CCN(C(=O)CCCCn3c(=O)[nH]c4ccccc4c3=O)CC2)c1`: the Potency is 20 µM (active). On to `CC(=O)Nc1cc(C(=O)NCc2ccc(F)cc2Cl)ccc1Sc1ccc(Cl)cc1`, for which the “activity change, negative = inhibition” value is -7.66%. As for `O=C(COC(=O)c1n[nH]c2ccccc12)Nc1ccccc1Br`, the “activity change, negative = inhibition” value is 54.3%. For the compound `Cc1ccc(C(=O)Nc2cccc(-c3nc(CNC(=O)c4ccccc4-n4cccn4)c(C)o3)c2)s1`, the “activity change, negative = inhibition” value is 3.68%. For `CCOC(=O)N1CCN(C(=O)C2CCCN(c3ncnc4c3sc3cccc(F)c34)C2)CC1` (configuration not stated), the “activity change, negative = inhibition” value was -18.5%. Same read-out and setting: for `Cc1cc(-c2ccnc(-n3ncc(C(=O)NCCc4ccncc4)c3C)n2)c(C)s1` the value was -20%. For the compound `COc1cc(=O)n2c(c1C(=O)NC(C)c1ccco1)CCN(Cc1cc(C)cc(C)c1)CC2` (configuration not stated), the “activity change, negative = inhibition” value was -9.62%.

For the compound `Nc1nnc(SCC(=O)Nc2ccc3nc(SCC(=O)Nc4ccccc4)sc3c2)s1`, the Potency is 20 µM (active). Regarding `CCOc1ccc(NC(=O)c2cn(C3CCCCC3)c(=O)c3c2c2ccccc2n3C)cc1`, the “activity change, negative = inhibition” value was -11.9%. Still for that read-out and setting: for `CCCOc1cccc(C(=O)Nc2cccc(NC(=O)c3ccc(C(C)(C)C)cc3)c2)c1` the value was 27.4%. On the same count and under the same terms, for `CC1Cc2cc(S(=O)(=O)CCC(=O)Nc3ccc(F)c(Cl)c3)ccc2N1C(=O)C1CC1` (configuration not stated) the value was -26.6%; for `CCCC(=O)Nc1ccc(NC(=O)c2sc3ccccc3c2Cl)cc1`, 0%.

As to `Cc1ccc2nc(NC(=O)C3CCN(S(=O)(=O)c4ccc5c(c4)oc(=O)n5C)CC3)sc2c1`, the Potency is 12.6 µM (active). `COc1cccc(-c2ccc(SCC(=O)N3CCN(c4ccccc4)CC3)nn2)c1`: the Potency was 12.6 µM (active). Take `COc1ccc(CCNS(=O)(=O)c2ccc(Cl)s2)cc1OC`: the “activity change, negative = inhibition” value is -8.08%.
